Measured potencies and affinities stand elsewhere. Unmarked numbers belong to inactive results. The rule behind the calls is not given here.

The nature of the test: mammalian cell viability reduction – secondary assay, cytotoxicity control for West Nile virus antiviral project, dose response (AID 1650). As to conditions: Mammalian host cell viability, cytotoxicity counter-screen; series mostly up to 10 µM; viability: at the top concentration.
Take `CN1CCN(c2ccc(S(=O)(=O)N3CCCCC3)cc2NC(=O)c2ccc3ccccc3c2)CC1`: the “viability” value is 85.4%.
The figure for `CCN(CC)CCn1c(=N)n(CC(=O)c2ccc(Br)s2)c2ccccc21` is 77.2% [at 20 µM]; for `CCOc1ccc2nc(N3CCCC(C(=O)NCCCN4C(C)CCCC4C)C3)sc2c1` (stereo unspecified) it is 86.3% [at 20 µM]; for `CN(C)CCNC=C(C(=O)Nc1ccc(Cl)cc1Cl)C(=O)Nc1ccc(Cl)cc1Cl` it is 80.2% [at 20 µM].
Consider `COc1ccc(C2c3ccc4ccccc4c3Oc3ncn(CCO)c(=N)c32)cc1OC` (stereo unspecified), for which the “viability” value was 80.3% [at 20 µM].
For `N#Cc1cc(-c2ccc(Cl)cc2)cnc1Sc1ccc(F)cc1`, the “viability” value is 83.1% [at 20 µM].
With `CCc1ccc2nc(N(CCCN(C)C)C(=O)c3ccc4c(c3)OCCO4)sc2c1`, the “viability” value is 76% [at 20 µM].
`CC(C)c1ccc(-c2cc(C(=O)NN3CCN(C)CC3)c3ccccc3n2)cc1`: the “viability” value was 77.3%.
In the case of `CCCCCn1c(N2CCC(Cc3ccccc3)CC2)nc2c1c(=O)[nH]c(=O)n2C`, the “viability” value is 71.8%.
For `O=C(CCN1C(=O)/C(=C\c2ccccc2Cl)SC1=S)N1CCN(c2ccccc2)CC1`, the “viability” value was 76.2% [at 20 µM].
On to `CN(C)CCNc1ncnc2c1sc1nc(-c3ccccc3)c3c(c12)CCCC3`, for which the “viability” value is 78.4%.
As to `Cc1ccc(Cl)cc1N1CCN(CC(=O)Nc2ccc(CN3CCCCC3)cc2)CC1`, the “viability” value was 91% [at 20 µM].
The figure for `CC1(C)CC(NC(=O)COc2cc3oc(=O)c4c(c3cc2Cl)CCC4)CC(C)(C)N1` is 81.5%; for `O=C(CCCN1C(=O)/C(=C\c2ccccc2)SC1=S)Nc1ccc(O)cc1` it is 72.3% [at 20 µM]; for `CC1CCN(c2nc3ccc(C(=O)NCCCN4CCCCC4)cc3s2)CC1` it is 81.7% [at 20 µM].
The figure for `O=C(CN1C(=O)/C(=C\c2cccc(Cl)c2)Sc2ccccc21)NCCCN1CCOCC1` is 78.4% [at 20 µM].
